In the supplement of paper PMC11732987, “Enantioselective OTUD7B fragment discovery through chemoproteomics screening and high-throughput optimisation” (Communications Chemistry, 2025):
Unmarked numbers belong to inactive results.

What was measured:
Test in all cases: log2 ratio of Biotin-Ahx-Ub-VS probe labelling (fragment/DMSO); higher = less target engagement (more negative = stronger competition), active = hit call of the paper (q ≤ 0.05, log2 ratio ≤ -1)
Details in all cases: compound concentration: 200 uM; treatment time: 3 h
[1] = molecular target: T1, OTUD6B (UniProt Q8N6M0)
T1 sequence (whole entry): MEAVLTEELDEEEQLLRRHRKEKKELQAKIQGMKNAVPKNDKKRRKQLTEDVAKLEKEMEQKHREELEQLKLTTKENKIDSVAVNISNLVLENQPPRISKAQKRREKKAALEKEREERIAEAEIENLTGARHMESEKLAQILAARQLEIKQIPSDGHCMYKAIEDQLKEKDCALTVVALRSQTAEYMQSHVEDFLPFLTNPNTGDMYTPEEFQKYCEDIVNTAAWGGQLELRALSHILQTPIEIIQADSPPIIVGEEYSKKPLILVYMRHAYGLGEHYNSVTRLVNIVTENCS
Outline: (§1)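 In triplicate, 495 µg of HEK293T lysate per sample was incubated with fragment at 200 µM or vehicle for 3 h. Biotin-Ahx-Ub-VS was then added to 0.5 µM final for 1 h, and labelled DUBs were captured with NeutrAvidin, digested with LysC and trypsin, and measured by diaPASEF LC-MS/MS. Data are average log2 fragment/vehicle ratios by unpaired t-test from global-median-normalised Spectronaut label-free quantities, restricted to proteins with ≥2 unique peptides.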

[2] = molecular target: T2, OTUD7B (UniProt Q6GQQ9)
T2 sequence (whole entry): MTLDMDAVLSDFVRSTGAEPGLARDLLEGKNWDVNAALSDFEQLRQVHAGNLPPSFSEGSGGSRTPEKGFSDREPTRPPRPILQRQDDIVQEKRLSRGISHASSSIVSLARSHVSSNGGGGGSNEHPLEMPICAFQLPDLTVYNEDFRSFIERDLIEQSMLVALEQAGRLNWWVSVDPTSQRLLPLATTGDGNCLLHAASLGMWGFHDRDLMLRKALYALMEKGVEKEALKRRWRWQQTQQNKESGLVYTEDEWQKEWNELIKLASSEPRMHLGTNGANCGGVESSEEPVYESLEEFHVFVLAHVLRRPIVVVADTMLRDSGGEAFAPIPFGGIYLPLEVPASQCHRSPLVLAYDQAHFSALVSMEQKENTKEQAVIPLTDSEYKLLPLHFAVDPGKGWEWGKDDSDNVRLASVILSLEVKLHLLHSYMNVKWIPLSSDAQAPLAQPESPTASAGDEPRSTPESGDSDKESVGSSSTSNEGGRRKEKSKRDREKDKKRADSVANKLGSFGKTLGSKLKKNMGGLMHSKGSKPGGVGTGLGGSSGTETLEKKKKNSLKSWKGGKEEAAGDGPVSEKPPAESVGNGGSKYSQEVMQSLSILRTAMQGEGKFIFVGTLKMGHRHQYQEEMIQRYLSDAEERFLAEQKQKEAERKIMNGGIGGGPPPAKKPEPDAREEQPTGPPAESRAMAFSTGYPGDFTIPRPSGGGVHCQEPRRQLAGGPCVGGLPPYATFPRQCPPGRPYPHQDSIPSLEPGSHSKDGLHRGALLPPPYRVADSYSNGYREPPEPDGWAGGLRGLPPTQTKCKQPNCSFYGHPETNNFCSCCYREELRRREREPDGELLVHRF
Outline: as §1

[3] = molecular target: PRPF8 (UniProt Q6P2Q9)
Outline: as §1

[4] = molecular target: T3, PSMD7 (UniProt P51665)
T3 sequence (whole entry): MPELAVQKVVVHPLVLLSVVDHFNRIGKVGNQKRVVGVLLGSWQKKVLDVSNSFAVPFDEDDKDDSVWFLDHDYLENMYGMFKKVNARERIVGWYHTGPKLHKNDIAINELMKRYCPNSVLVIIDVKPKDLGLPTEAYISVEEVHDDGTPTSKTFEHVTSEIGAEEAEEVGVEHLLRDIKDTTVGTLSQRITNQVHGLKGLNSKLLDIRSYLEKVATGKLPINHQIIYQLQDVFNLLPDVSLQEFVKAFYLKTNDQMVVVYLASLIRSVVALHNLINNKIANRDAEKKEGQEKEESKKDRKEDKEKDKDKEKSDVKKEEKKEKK
Outline: as §1

[5] = molecular target: UCHL1 (UniProt P09936)
UCHL1, sequence (P09936 whole entry, looked up): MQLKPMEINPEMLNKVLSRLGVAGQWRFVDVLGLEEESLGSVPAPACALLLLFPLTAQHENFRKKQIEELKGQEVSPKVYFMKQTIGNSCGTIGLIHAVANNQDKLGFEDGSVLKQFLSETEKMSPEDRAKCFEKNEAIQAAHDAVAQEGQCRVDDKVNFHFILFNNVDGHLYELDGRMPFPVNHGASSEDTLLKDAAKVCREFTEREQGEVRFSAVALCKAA
Outline: as §1

[6] = molecular target: T4, UCHL3 (UniProt P15374)
T4 sequence (whole entry): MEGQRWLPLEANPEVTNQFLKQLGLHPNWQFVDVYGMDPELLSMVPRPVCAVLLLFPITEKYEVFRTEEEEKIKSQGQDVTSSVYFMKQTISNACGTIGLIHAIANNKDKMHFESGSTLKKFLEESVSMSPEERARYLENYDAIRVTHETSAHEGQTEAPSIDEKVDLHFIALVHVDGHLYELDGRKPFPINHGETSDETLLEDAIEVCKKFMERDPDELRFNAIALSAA
Outline: as §1

[7] = molecular target: T5, UCHL5 (UniProt Q9Y5K5)
T5 sequence (whole entry): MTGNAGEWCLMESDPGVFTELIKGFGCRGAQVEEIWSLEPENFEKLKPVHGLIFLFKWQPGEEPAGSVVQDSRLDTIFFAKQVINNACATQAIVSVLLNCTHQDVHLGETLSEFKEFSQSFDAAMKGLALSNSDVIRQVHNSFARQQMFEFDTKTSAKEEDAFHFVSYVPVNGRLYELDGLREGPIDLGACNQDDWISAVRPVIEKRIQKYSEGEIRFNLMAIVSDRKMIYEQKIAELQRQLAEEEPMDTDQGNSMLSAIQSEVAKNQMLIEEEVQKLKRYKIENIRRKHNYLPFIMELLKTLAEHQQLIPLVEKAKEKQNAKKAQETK
Outline: as §1

[8] = molecular target: USP10 (UniProt Q14694)
USP10, sequence (Q14694 whole entry): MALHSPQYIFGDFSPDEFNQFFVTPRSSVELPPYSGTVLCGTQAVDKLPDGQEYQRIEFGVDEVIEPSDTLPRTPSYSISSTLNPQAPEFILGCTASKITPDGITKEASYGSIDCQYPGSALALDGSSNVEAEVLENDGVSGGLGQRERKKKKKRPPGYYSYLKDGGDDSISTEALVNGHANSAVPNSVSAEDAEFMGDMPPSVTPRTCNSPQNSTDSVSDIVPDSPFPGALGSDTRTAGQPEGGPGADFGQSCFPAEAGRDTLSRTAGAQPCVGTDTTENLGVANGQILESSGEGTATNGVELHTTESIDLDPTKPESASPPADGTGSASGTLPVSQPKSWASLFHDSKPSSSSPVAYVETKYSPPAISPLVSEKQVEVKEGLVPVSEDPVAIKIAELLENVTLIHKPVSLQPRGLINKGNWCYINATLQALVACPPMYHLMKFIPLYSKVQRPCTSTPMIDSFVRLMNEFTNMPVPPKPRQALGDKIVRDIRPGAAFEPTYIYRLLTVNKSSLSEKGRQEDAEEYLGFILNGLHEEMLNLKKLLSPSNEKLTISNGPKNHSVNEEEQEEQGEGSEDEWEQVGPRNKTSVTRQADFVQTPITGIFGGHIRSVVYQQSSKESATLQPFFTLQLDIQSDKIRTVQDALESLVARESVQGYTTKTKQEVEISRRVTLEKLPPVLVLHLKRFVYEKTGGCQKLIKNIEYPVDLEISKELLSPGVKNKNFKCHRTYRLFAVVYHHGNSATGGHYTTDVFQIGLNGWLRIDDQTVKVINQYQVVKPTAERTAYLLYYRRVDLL
Outline: as §1

[9] = molecular target: T6, USP15 (UniProt Q9Y4E8)
T6 sequence (whole entry): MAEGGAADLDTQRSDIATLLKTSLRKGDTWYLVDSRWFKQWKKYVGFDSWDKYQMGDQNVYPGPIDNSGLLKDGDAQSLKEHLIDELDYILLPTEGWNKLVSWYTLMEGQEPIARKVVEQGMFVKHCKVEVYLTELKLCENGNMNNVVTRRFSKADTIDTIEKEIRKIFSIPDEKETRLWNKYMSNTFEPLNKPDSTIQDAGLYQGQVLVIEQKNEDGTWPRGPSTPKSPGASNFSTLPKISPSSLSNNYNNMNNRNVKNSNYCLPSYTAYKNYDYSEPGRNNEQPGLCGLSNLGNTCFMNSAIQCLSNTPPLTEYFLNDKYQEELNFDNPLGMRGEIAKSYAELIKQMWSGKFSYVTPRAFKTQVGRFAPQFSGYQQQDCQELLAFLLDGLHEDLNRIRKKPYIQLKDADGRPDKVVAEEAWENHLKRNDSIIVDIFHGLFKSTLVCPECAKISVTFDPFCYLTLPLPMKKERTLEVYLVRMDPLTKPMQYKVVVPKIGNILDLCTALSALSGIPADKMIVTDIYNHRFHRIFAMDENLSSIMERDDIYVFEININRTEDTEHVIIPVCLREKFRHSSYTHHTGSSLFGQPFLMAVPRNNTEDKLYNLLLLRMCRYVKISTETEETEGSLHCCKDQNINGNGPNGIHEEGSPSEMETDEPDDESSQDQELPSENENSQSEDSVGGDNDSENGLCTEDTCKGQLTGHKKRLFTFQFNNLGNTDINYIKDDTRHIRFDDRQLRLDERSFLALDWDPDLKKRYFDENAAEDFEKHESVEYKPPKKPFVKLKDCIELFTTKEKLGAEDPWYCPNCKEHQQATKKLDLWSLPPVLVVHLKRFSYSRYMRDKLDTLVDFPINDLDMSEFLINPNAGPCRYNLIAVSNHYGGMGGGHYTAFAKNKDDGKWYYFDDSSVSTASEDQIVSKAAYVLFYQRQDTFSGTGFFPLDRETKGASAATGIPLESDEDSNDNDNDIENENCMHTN
Outline: as §1

[10] = molecular target: USP16 (UniProt Q9Y5T5)
USP16, sequence (Q9Y5T5 whole entry, looked up): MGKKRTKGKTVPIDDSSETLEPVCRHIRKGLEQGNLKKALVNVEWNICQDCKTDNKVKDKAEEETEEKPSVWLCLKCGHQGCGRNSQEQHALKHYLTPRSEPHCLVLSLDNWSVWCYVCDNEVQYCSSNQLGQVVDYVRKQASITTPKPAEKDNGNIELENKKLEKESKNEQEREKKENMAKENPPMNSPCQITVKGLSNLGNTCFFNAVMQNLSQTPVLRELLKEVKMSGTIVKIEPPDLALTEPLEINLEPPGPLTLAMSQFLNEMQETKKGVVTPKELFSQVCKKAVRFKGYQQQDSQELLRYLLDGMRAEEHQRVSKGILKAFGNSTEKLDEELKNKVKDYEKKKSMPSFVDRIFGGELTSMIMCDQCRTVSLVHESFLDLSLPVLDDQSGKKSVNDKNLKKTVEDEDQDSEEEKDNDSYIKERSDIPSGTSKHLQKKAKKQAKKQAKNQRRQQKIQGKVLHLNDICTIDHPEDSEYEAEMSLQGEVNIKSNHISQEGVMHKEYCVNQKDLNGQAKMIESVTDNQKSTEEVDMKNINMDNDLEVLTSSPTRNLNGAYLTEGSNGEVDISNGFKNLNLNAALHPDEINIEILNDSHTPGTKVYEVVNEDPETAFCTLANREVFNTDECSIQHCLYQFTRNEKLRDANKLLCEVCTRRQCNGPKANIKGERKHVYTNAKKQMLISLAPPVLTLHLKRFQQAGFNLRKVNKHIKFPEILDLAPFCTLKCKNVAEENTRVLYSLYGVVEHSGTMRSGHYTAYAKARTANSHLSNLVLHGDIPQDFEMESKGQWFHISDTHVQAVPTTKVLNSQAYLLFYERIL
Outline: as §1

Structure (SMILES) | log2 ratio of Biotin-Ahx-Ub-VS probe labelling [1] | log2 ratio of Biotin-Ahx-Ub-VS probe labelling [2] | log2 ratio of Biotin-Ahx-Ub-VS probe labelling [3] | log2 ratio of Biotin-Ahx-Ub-VS probe labelling [4] | log2 ratio of Biotin-Ahx-Ub-VS probe labelling [5] | log2 ratio of Biotin-Ahx-Ub-VS probe labelling [6] | log2 ratio of Biotin-Ahx-Ub-VS probe labelling [7] | log2 ratio of Biotin-Ahx-Ub-VS probe labelling [8] | log2 ratio of Biotin-Ahx-Ub-VS probe labelling [9] | log2 ratio of Biotin-Ahx-Ub-VS probe labelling [10]
COCC1C=CCCN1C(=O)CCl (stereo not given) | -0.121 | -0.466 | -0.181 | -0.134 | -1.94 (active) | -0.0426 | -0.167 | -0.0693 | -0.145 | -0.0544
O=C(CCl)N1CCc2nc[nH]c2C1c1ccc(Cl)cc1 (stereo not given) | -0.263 | -1.05 (active) | -0.0118 | -0.165 | -0.466 | 0.28 | -0.221 | -0.161 | -0.182 | -0.287
CC(NC(=O)CCl)c1cccc(Cl)c1 (stereo not given) | -0.345 | -1.21 (active) | -0.202 | -0.316 | -1.58 (active) | -0.204 | -0.426 | -0.136 | -0.301 | 0.118
CN1C(=O)c2ccc(NC(=O)CCl)cc2C1=O | -0.407 | -1.76 (active) | 0.154 | -0.0627 | -1.24 (active) | 0.282 | -0.2 | -0.0313 | -0.389 | -0.455
CCN1C(=O)C2CN(C(=O)CCl)CCN2C1=O (stereo not given) | -0.0446 | -0.649 | 0.0726 | 0.0575 | -1.56 (active) | 0.629 | -0.0935 | -0.0852 | -0.265 | -0.656
CN(C)C(=O)c1ccc(CNC(=O)CCl)cc1 | -0.0231 | -0.351 | -0.0967 | -0.0924 | -1.23 (active) | 0.248 | -0.118 | -0.0496 | 0.0414 | 0.0806
O=C(CCl)Nc1cc(Cl)ccc1-n1cncn1 | -1.04 (active) | -2.08 (active) | -0.132 | -0.143 | -1.89 (active) | -0.609 | -1.18 (active) | -0.141 | -1.26 (active) | 0.0892
Cc1ccc(CN(C)C(=O)CCl)o1 | 0.0695 | -0.158 | -0.0488 | 0.0152 | -1.38 (active) | 0.611 | -0.238 | -0.157 | -0.201 | -0.0354
O=C(CCl)N1CCOC2(CCC2)CC1 | -0.0124 | -0.961 | -0.071 | -0.283 | -1.35 (active) | 0.146 | -0.0451 | -0.118 | -0.447 | 0.117
C[C@H]1CN(C(=O)CCl)CCN1C(=O)c1cnn(C)c1.Cl | -0.288 | -0.168 | 0.144 | -0.0809 | -2.38 (active) | 0.376 | -0.259 | 0.0256 | -0.149 | -0.146
Cc1ccn2cc(CNC(=O)CCl)nc2c1.Cl | -0.283 | -0.682 | 0.0356 | -0.104 | -0.67 | -0.0928 | -0.311 | 0.0849 | -0.244 | 0.0424
O=C(CCl)NCc1ccc(N2CCOCC2)nc1 | -0.139 | -0.502 | -0.0538 | -0.249 | -1.45 (active) | 0.0731 | -0.235 | -0.0833 | -0.285 | -0.342
Cc1noc(N2CCN(C(=O)CCl)CC2)n1.Cl | -0.229 | -0.413 | -0.079 | 0.128 | -1.52 (active) | 0.0214 | -0.188 | -0.076 | -0.285 | 0.132
